Screening results deposited in PubChem BioAssay by several laboratories.
A selection follows.
CYP2C19 inhib = inhibitors of human CYP2C19; inhibition, % at 5 µM; P33261; CYP2C19 Supersomes, luciferin-H EGE luminescence, 30 min; 96,000 compounds, 21% hits;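 active means CYP2C19 inhibition above a set limit at 5 µM in the primary screen, cut at about 50% in these data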;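 further: plate controls were negative control wells for no effect and 2.5 mM tranylcypromine positive control for full effect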
Target sequence (P33261 whole entry, looked up): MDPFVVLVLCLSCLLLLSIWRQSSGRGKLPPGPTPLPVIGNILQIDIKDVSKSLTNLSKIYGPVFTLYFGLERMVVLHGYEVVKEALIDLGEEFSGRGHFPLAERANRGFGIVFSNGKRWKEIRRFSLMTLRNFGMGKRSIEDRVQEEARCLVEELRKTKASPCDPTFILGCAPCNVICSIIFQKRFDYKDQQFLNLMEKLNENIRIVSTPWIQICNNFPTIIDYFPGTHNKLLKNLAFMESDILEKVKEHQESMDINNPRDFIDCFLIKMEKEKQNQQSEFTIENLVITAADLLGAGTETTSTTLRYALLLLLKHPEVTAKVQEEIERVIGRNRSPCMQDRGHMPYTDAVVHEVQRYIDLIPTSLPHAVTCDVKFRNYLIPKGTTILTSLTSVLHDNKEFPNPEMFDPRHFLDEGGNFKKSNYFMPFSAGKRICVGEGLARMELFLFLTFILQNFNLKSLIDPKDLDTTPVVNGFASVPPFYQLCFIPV
CYP2C9 inh = human CYP2C9 inhibition | CYP2C9 Supersomes, luciferin-H conversion, luminescence | inhibition, % at 5 µM | 96,000 compounds, 20% hits | AID 777;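 active means blocking of liver enzyme CYP2C9 beyond about 50% at 5 µM, limit read from the data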
PostGolgi ctrl = growth of the yeast control strain, post-Golgi counter-screen | efflux-deficient yeast background strain, growth absorbance A615, 16 h | inhibition, % at 10 µM | 98,000 compounds, 5% hits | AID 738
CYP2C19 activ = increases human CYP2C19 enzyme activity; 96,000 tested, under 10 active; AID 1025; activation factor at 5 µM; recombinant CYP2C19, luciferin-H EGE luminescence; hits give high values; 0 = fully inhibited enzyme, 1 = untreated enzyme;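 active means activation factor of at least 2 at 5 µM in the primary screen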;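 further: 0 = wells with 2.5 mM tranylcypromine and 1 = vehicle-only wells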
CYP2C9 activ = CYP2C9 (human) activation. P11712. recombinant CYP2C9, luciferin-H conversion, luminescence; hits give high values; factor 1 = untreated enzyme, 0 = blocked. activation factor at 5 µM. 96,000 compounds, 1.4% hits;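 active means activation factor of 2 or more for CYP2C9 at a 5 µM dose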;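 further: 0 = sulfaphenazole-blocked wells and 1 = vehicle-only wells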
PostGolgi yeast = growth inhibition of a yeast mutant, post-Golgi transport screen; post-Golgi transport phenotypic cell assay; inhibition, % at 10 µM; 98,000 compounds, 0.9% hits; AID 739;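 further: yeast cells grown in 1536-well plates; yeast grown about 18 h at 30C before absorbance read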
Starred values were filed as active, the others as inactive. Unless noted, no stated cut-off is given here; in the data, active means inhibition above about 30%; inactive means the rest.

SMILES | CYP2C19 inhib | CYP2C9 inh | PostGolgi ctrl | CYP2C19 activ | CYP2C9 activ | PostGolgi yeast
Cc1cc(NC(=O)c2ccc(S(=O)(=O)N3CCOCC3)cc2)nc2c1c(=O)oc1ccccc12 | 26.7 | 36.7 | 4.0 | 0.7 | 0.6 | 31.3*
Cc1ccccc1NC(=O)c1cccc(OCc2c(C)noc2C)c1 | 24.4 | 20.4 | 9.0 | 0.8 | 0.8 | 10.0
CCN(Cc1ccccc1)C(=O)CCCOc1ccccc1 | 73.4* | 14.6 | 9.6 | 0.3 | 0.9 | -1.1
CC(=O)N(C)c1nc(-c2ccc(Cl)cc2)cs1 | -16.2 | -7.5 | 9.0 | 1.2 | 1.1 | 0.5
COc1ccc(C(C(=O)OC(C)CN(C)C)c2ccccc2)cc1 (stereo unspecified) | 8.9 | 13.9 | 1.0 | 0.9 | 0.9 | 35.2*
O=S(=O)(c1cccc(-c2nc3ccccc3s2)c1)N1CCOCC1 | 12.4 | 0.3 | 30.4* | 0.9 | 1 | 2.1
COCCN(CCOC)S(=O)(=O)c1ccc(C(=O)Nc2nnc(C)o2)cc1 | -17.6 | -12.1 | 5.1 | 1.2 | 1.1 | -0.5
Cc1cc(=O)n2nc(N3CCCC(C(=O)NCc4ccco4)C3)sc2n1 (stereo unspecified) | -1.8 | 4.9 | 8.2 | 1 | 1 | -4.4
CCOc1ccc(NC(=O)COC(=O)CCCc2c[nH]c3ccccc23)cc1 | 23.0 | 46.4 | 5.6 | 0.8 | 0.5 | 0.2
CCOc1ccccc1NC(=O)CSc1nnc(CNC(=O)c2ccco2)o1 | 18.2 | 23.7 | 2.2 | 0.8 | 0.8 | -6.6
Cn1c(=O)c2c(SCC(=O)N3CCCc4ccccc43)nc(C3CC3)nc2n(C)c1=O | -6.1 | 12.3 | 6.5 | 1.1 | 0.9 | -2.2
CS(=O)(=O)N(CC(=O)NCC1CCCO1)c1ccc(Cl)c(Cl)c1 (stereo unspecified) | 41.7 | -8.4 | 2.4 | 0.6 | 1.1 | 5.0
O=C(CN1CCCC1)Nc1ccc(-c2nc3cc(NC(=O)CN4CCCC4)ccc3o2)cc1 | 13.5 | -0.2 | 6.4 | 0.9 | 1 | -0.9
Clc1ccc(-n2cccc2/C=N/n2cnnc2)cc1 | 57.0* | 55.7* | 10.4 | 0.4 | 0.4 | 7.8
CCN(C(=O)Cc1c(C(=O)O)[nH]c2ccccc12)c1cc(OC)ccc1OC | -17.9 | 13.9 | -1.4 | 1.2 | 0.9 | -3.5
O=C(CCC(=O)c1cccs1)NCc1ccc(Cl)cc1 | 44.2 | -45.2 | -2.4 | 0.6 | 1.5 | -0.2
Cc1nn(C(=O)CN2C(=O)c3ccccc3C2=O)c(C)c1Br | -1.5 | -0.8 | 5.1 | 1 | 1 | 1.9
CCC(OC(=O)c1cc2sccc2n1C)C(=O)NCc1ccco1 (stereo unspecified) | 53.9* | 71.9* | 99.0* | 0.5 | 0.3 | 103.3*
CS(=O)(=O)N(CC(=O)N1CCN(c2ccccc2F)CC1)c1ccc2c(c1)OCCO2 | 35.0 | 28.4 | 18.2 | 0.7 | 0.7 | -3.3
Cc1cc(C)c2nc(-c3ccccn3)cc(C(=O)Nc3ccc(S(=O)(=O)Nc4cc(C)on4)cc3)c2c1 | 11.1 | 20.9 | 21.6 | 0.9 | 0.8 | 2.4
Cc1occc1-c1nnc(SCC(=O)c2c[nH]c3ccccc23)n1C | 98.4* | 53.5* | 3.5 | 0 | 0.5 | -2.0
Cc1cc2c(cc(C(=O)OCC(=O)NCc3ccco3)n2C)s1 | 4.2 | 2.3 | 5.0 | 1 | 1 | -3.8
CCSc1ncc(Cl)c(C(=O)Nc2ccc(S(=O)(=O)Nc3onc(C)c3C)cc2)n1 | -3.5 | 57.5* | 2.7 | 1 | 0.4 | -2.1
CC1=NOC2(C1)N(C)c1ccccc1C2(C)C (stereo unspecified) | 58.4* | 19.2 | 4.2 | 0.4 | 0.8 | -2.5
CCOC(=O)N1CCC(NC(=O)C2CCN(C(=O)N3CCOc4ccccc43)CC2)CC1 | 9.5 | -2.1 | -0.5 | 0.9 | 1 | -4.2
SMILES | CYP2C19 inhib | CYP2C9 inh | PostGolgi ctrl | CYP2C19 activ | CYP2C9 activ | PostGolgi yeast
CCn1c(C)c2c([n+]1CC)CC(C)(C)CC2=O | -4.4 | -3.7 | 5.4 | 1 | 1 | -0.5
CC(=O)N(c1ccc(N(C(C)=O)S(=O)(=O)c2cccs2)cc1)S(=O)(=O)c1cccs1 | 21.5 | 73.2* | 65.6* | 0.8 | 0.3 | 0.0
Cn1c(C(=O)OC(C(=O)NC2CCCC2)c2ccncc2)cc2sccc21 (stereo unspecified) | 94.8* | 71.7* | 6.0 | 0.1 | 0.3 | 5.4
Brc1c(CSc2nc3ccccc3o2)nc2ncccn12 | 64.3* | -30.8 | 9.3 | 0.4 | 1.3 | 3.9
CCOc1ccc(/C=C/C(=O)Nc2ccc(OC)cc2[N+](=O)[O-])cc1 | 9.5 | -144.8 | 0.7 | 0.9 | 2.4* | -9.8
COc1ccc(NC(=O)c2cc(C)on2)cc1OC | 1.4 | -2.8 | 5.9 | 1 | 1 | 12.2
